LGR2 antag: Drosophila LGR2 receptor signaling inhibition. HEK293 LGR2, CRE-luciferase, bursicon-stimulated, 4 h. inhibition, % at 9.99 µM. hit rate 0.35% among 380,000. AID 720647;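 active means drop in luminescence signal, shown as inhibition above about 50% in the replicate tests, limit read from the data, passing the limit was not always enough; inconclusive means probably only some replicates passing the limit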;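 further: agonist challenge used bursicon conditioned medium at about half maximal strength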
MITF act: increases MITF-driven TRPM1 promoter luciferase signal; SK-MEL-5 TRPM1-promoter luciferase, 24 h; % of positive control, neutral wells = 0; activation, % at 12.5 µM; hit rate 0.75% among 300,000; AID 588334;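 active means mean activation of at least 80% with every replicate also reaching 80%; inconclusive means mean reaches 80% but some replicate falls short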;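 further: 0% = neutral control wells and 100% = parthenolide positive control wells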
MITF TRPM1 inh: reduces MITF-dependent TRPM1 promoter luciferase signal; inhibition, % at 12.5 µM; SK-MEL-5 TRPM1 promoter luciferase, 24 h; hit rate 0.83% among 330,000; AID 488899;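 active means mean inhibition across replicates of 60% or more, whatever share of single replicates reaches that level; inconclusive means some that reach 60%, reason not given; inactive means mean inhibition across replicates below 60%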
TROY NFkB inh: TROY signaling inhibition | hit rate 0.98% among 360,000 | inhibition, % at 10 µM | Q293 LMP1-TROYcd NF-kB luciferase reporter, 4 h;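 active means compounds whose plate-normalised and pattern-corrected inhibition of the luciferase reporter signal at the single screening dose is 50% or more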
TWEAK Fn14 block: inhibitors of TWEAK-Fn14 interaction signaling; TWEAK-stimulated Fn14 reporter cells, luciferase luminescence, 8 h; AID 1159606; inhibition, % at 10 µM; hit rate 2% among 360,000; in the data active means inhibition above about 50%
LMP1 NFkB inh: inhibitors of Epstein-Barr LMP1-induced NF-kappaB reporter; inhibition, % at 12.5 µM; LMP1-induced NF-kappaB luciferase reporter cells, luminescence; hit rate 0.69% among 350,000; in the data active means inhibition above about 41%; inconclusive means no clear call, values can overlap the other calls;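 further: 0% = neutral control wells and 100% = reference inhibitor control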
Numbers without * were called inactive; ? = inconclusive; . = no result shown. In the library only some 3% were active in any assay of this set; here they are far more common.

SMILES	LGR2 antag	MITF act	MITF TRPM1 inh	TROY NFkB inh	TWEAK Fn14 block	LMP1 NFkB inh
C[C@H](CO)N1C[C@H](C)[C@H](CN(C)C(=O)Cc2ccccc2)Oc2cc(C#CC3(O)CCCC3)ccc2S1(=O)=O	11.3	.	.	.	.	.
O=C(Nc1ccc(NC(=O)c2cccs2)cc1)c1ccco1	.	97.8*	-95.9	-44.9	-34.2	-16.0
COc1cc(NC(=S)NC(=O)C(C)C)ccc1NC(=O)c1cc2ccccc2o1	4.7	0.9	-2.3	-8.4	-47.7	-13.5
CC(C)NC(=O)Nc1ccc2c(c1)C(=O)N([C@H](C)CO)C[C@@H](C)[C@@H](CN(C)C(=O)Nc1ccccc1)OCCCC[C@@H](C)O2	8.7	.	.	.	.	.
CCN1[C@H](C(=O)Nc2ccccc2)[C@@H](CO)[C@@H]2Cn3c(ccc(-c4ccc(F)cc4)c3=O)[C@@H]21	-8.7	.	.	.	.	.
CN(CCc1ccccc1)C(=O)c1ccc(NC(=O)Cc2ccc(NC(=O)C3CCN(C(=O)CCc4ccccc4)CC3)cc2)cc1	-15.1	-38.0	35.8	32.2	54.7*	4.6
COc1cccc(-c2cnc3c(c2)C(=O)N([C@H](C)CO)C[C@H](C)[C@H](CN(C)C(=O)CN(C)C)O3)c1	7.9	.	.	.	.	.
COc1ccc(/C=N/Nc2snc(SC)c2C#N)cc1OC	.	?	-87.3	-26.1	-1.5	-9.9
N#Cc1c(-c2ccccc2)nc(-c2ccccc2)nc1N1CCOCC1	.	32.8	-30.8	.	79.1*	-9.5
O=C(Nc1ccc2c(c1)N(S(=O)(=O)c1cccs1)CCC2)c1c(F)cccc1F	-11.5	-5.3	7.8	-31.9	-12.0	-4.4
CO[C@H]1CN(C)C(=O)c2ccc(NC(C)=O)cc2OC[C@@H](C)N(C(=O)C2CCCCC2)C[C@@H]1C	-0.7	.	.	.	.	.
CN=C1S/C(=C\c2ccc(N3CCOCC3)cc2C)C(=O)N1C	-8.1	21.2	-17.0	-10.7	-13.2	-1.3
O=C(Nc1ccc2nc(-c3cccs3)[nH]c2c1)c1cccs1	.	70.2	-64.9	-53.6	-41.0	-13.8
C=CC[C@@H](CC(=O)N(CCO)Cc1ccccc1)C(=O)N[C@H](COC(=O)[C@@H](CC=C)Cc1ccc(F)cc1)Cc1c[nH]c2ccccc12	2.9	-1.8	-3.5	35.6	50.8*	-4.5
C[C@@H]1CCCCO[C@@H](CN(C)CC2CCCCC2)[C@H](C)CN([C@@H](C)CO)C(=O)c2cc(NS(=O)(=O)c3ccc(F)cc3)ccc2O1	12.4	.	.	.	.	.
Cc1nc(NC(=O)/C=C/c2ccccc2)n[nH]1	?	-57.9	?	1.4	86.2*	-45.3
CCc1ccc(/C=C2\SC(=S)N(CCCC(=O)Nc3ccccn3)C2=O)cc1	.	-31.2	33.6	71.5*	40.9	51.8*
Cc1cc(C)c2nc(N3CCC(C(=O)NCCCN4CCCCC4)CC3)sc2c1	.	.	69.1*	-11.5	-76.7	8.4
COc1ccc2ccccc2c1/C=N/NC(=O)c1cccc(Br)c1	5.9	-5.3	4.7	-25.5	-18.9	6.2
CC(C)(C)c1ccc(/C=C/C(=O)c2ccc(NC3=NCCCS3)cc2)cc1	26.5	-15.0	15.7	9.5	60.7*	-1.8
CCCCC(=O)NC(c1ccco1)c1cc(Cl)c2cccnc2c1O (stereo not given)	30.2	-4.4	6.4	21.4	25.7	31.1
Cc1noc(C)c1S(=O)(=O)N(C)C[C@@H]1OCCCC[C@@H](C)Oc2ccc(NC(=O)CCCN(C)C)cc2C(=O)N([C@H](C)CO)C[C@H]1C	7.3	.	.	.	.	.
COc1ccccc1N1CCN(Cc2ccc(O)c3ncccc23)CC1	35.6	-87.6	87.8*	1.8	7.8	72.7*
N#C/C(=C\Nc1ccc2c(c1)OCCO2)c1nc2ccccc2[nH]1	.	76.9	-77.7	66.4*	61.5*	-39.0
CCCN1CCN(c2ncnc3scc(C4COc5ccccc5O4)c23)CC1 (stereo not given)	-4.0	-10.7	10.5	2.2	-0.2	5.4
SMILES	LGR2 antag	MITF act	MITF TRPM1 inh	TROY NFkB inh	TWEAK Fn14 block	LMP1 NFkB inh
Cc1nn(Cc2cccc(F)c2)c(C)c1NC(=O)c1ccc(COc2ccccc2Cl)cc1	19.0	0.4	-1.3	44.1	69.8*	15.2
COc1ccc(C(=O)CC(Nc2ccc([N+](=O)[O-])cc2)c2ccc(Cl)cc2)cc1 (stereo not given)	26.0	14.4	-15.0	10.7	53.2*	-4.5
CC(=O)OCCNc1cc(SC(C)C)c2nonc2c1[N+](=O)[O-]	2.5	-0.4	0.6	8.9	20.3	5.4
Cn1ccc2c(-c3cccc(C=O)c3)cc3c(c21)C1CCC3C1 (stereo not given)	.	.	.	64.7*	48.4	.
CN(C(=O)/C=C/c1ccc([N+](=O)[O-])s1)c1ccccc1	9.7	-69.1	69.1*	-15.5	40.6	-78.7
O=C(N[C@H]1C=C[C@H](CC(=O)N2CCOCC2)O[C@H]1CO)c1ccccn1	2.9	.	.	.	.	.
NS(=O)(=O)c1ccc(-c2ccc(/C=N/Nc3ccc(C(=O)O)cc3)o2)cc1	-14.7	15.4	-13.1	16.2	50.1*	-1.6
COc1ccc(CN(C)C(=O)c2cc(-c3ccccc3)nc3ccc(C)cc23)c(OC)c1	.	.	.	10.7	52.6*	7.8
C[C@H]1CN([C@@H](C)CO)C(=O)c2cc(NS(=O)(=O)c3cccs3)ccc2O[C@@H]1CN(C)S(=O)(=O)c1cccs1	-0.5	.	.	.	.	.
O=C(C[C@H]1C[C@@H]2c3cc(NC(=O)C4CCOCC4)ccc3O[C@@H]2[C@@H](CO)O1)NCCc1ccccc1	4.9	.	.	.	.	.
COc1ccc2c3c(n(C)c2c1)[C@@H](CO)N(S(C)(=O)=O)CC31CN(C(=O)C2CC2)C1	-15.9	.	.	.	.	.
CCOC(=O)c1sc2nc(C)nc(NCCc3ccccn3)c2c1C	-0.6	0.8	0.5	7.4	11.2	6.0
O=C(NC1CCCC1)c1cc(-c2ccc(Cl)c(Cl)c2)on1	-109.1	106.7*	-89.6	-66.8	-28.8	-50.9
CC(=O)/C(=C/c1ccccc1)C(=O)Nc1ccccc1C	16.6	-41.3	43.8	5.7	79.7*	4.5
CC1CCCC(C)N1C(=O)CN1C(=O)c2ccccc2S1(=O)=O (stereo not given)	4.8	.	.	-8.3	5.8	3.0
O=C(/C=C/c1ccccc1)Nc1nc(-c2ccncc2)cs1	-5.9	-14.7	12.5	52.7*	30.3	14.3
Cc1ccccc1CSCC(=O)NC1CCCC1	.	37.4	-33.8	-2.8	-9.6	-5.3
S=c1[nH]nc(-c2ccncc2)n1/N=C/C(Cl)=C\c1ccccc1	-26.6	70.9	-69.2	21.8	80.9*	-17.4
COc1ccc2c3c(n(C)c2c1)[C@H](CO)N(C(=O)c1cccnc1)CC31CN(C)C1	-7.2	.	.	.	.	.
O=C1c2ccccc2C(=O)N1CCc1c[nH]c2ccccc12	-66.8	111.2*	-107.6	-34.2	-35.6	-46.1
CNC[C@@H]1OCCCC[C@H](C)Oc2ccc(NC(=O)Nc3ccc4c(c3)OCO4)cc2C(=O)N([C@@H](C)CO)C[C@@H]1C	0.6	.	.	.	.	.
Oc1c(C=Nc2ccccc2Cl)[nH]c2ccccc12	-51.7	7.0	-10.8	52.1*	26.5	-40.4
Cc1cc(/C=C2\SC(=O)N(C)C2=O)c(C)n1-c1ccc(S(N)(=O)=O)cc1	-6.9	35.7	-31.1	-14.3	-8.9	-3.5
